# Laboratory results from PubChem BioAssay AID1942 (Johns Hopkins Ion Channel Center, 2009).
# In all, about 2,400 compounds went through this assay and about 580 (24%) were called active. A selection follows. Unmarked numbers belong to inactive results.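 The calls were made as follows: active = activity change at or above the mean plus 3 SD of buffer wells without dofetilide, per plate; inactive = the rest.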
# Biological target: Potassium voltage-gated channel subfamily KQT member 2 (Rattus norvegicus) (UniProt O88943)
# Test: rat KCNQ2 channel activation by compounds alone, confirmation, counter-screen for hERG block protector project, cell-based, CHO, FluxOR thallium flux (AID 1942);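 as to activity change, less the hit threshold: normalized value minus buffer-control mean plus three SD of buffer wells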
# Details: CHO-KCNQ2 cells, FluxOR thallium flux fluorescence; at 10 µM; stronger effect = higher value
# Sequence of Potassium voltage-gated channel subfamily KQT member 2 (Rattus norvegicus) (O88943 whole entry, looked up): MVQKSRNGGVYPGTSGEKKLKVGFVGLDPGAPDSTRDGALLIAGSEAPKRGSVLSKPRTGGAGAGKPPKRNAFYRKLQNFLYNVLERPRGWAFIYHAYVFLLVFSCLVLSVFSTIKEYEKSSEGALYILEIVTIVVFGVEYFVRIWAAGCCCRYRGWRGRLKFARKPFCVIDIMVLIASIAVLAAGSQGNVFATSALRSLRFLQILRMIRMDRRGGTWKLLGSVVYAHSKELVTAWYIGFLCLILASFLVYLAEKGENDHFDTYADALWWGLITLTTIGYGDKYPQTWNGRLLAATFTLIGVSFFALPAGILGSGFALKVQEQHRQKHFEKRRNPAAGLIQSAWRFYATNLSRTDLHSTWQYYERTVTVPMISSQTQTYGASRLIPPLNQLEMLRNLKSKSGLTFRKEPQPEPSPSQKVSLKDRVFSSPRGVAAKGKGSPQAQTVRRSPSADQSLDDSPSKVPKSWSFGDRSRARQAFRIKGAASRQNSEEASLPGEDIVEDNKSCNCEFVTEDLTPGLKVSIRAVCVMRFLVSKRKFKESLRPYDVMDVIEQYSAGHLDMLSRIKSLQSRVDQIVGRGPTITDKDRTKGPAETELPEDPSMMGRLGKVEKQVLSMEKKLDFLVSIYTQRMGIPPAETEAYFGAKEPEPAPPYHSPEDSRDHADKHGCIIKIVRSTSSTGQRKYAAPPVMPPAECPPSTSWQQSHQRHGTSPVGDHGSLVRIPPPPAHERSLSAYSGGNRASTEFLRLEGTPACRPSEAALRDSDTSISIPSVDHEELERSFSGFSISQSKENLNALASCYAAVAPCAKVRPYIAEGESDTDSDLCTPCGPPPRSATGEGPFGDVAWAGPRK
Compound,activity change,"activity change, less the hit threshold"
COc1ccc(-c2nc(CSCC(=O)N3CCC4(CC3)OCCO4)c(C)o2)cc1OC,-18.2%,–
O=C1NC(=O)C(=Cc2ccc(-c3cc(Cl)ccc3[N+](=O)[O-])o2)C(=O)N1,-15.8%,–
COc1ccc(OC)c(N2C(=O)/C(=C/c3ccco3)C(=O)NC2=S)c1,-13.8%,–
O=C1NC(=O)N(c2ccccc2)C(=O)/C1=C/c1ccc(Sc2ccccc2)o1,-16.9%,–
O=c1c2ccccc2[nH]c(=S)n1-c1ccc2c(c1)OCCO2,–,-18.7%
CN(C)C(=O)O/N=C(\N)COc1ccc(C(C)(C)C)cc1,–,-13%
N#CCCn1cc(C(=O)Nc2ccccc2Cl)c(-c2ccc(F)cc2)n1,–,-16.8%
C=CCN1C(=O)/C(=C/c2ccc(Br)s2)C(=O)NC1=S,-20.2%,–
O=C(O)CCC(=O)NCCC1=c2ccccc2=N/C1=C\c1c(O)n(Cc2ccc(F)cc2)c(=S)[nH]c1=O,-17.9%,–
O=C1NC(=S)N(c2ccc(F)cc2)C(=O)/C1=C/c1ccco1,0.7% (active),–
O=C(COc1ccc(Br)cc1)N1CCN(Cc2ccc3c(c2)OCO3)CC1,–,-18.6%
O=C(Cn1ncc2c3ccccc3n(Cc3ccccc3F)c2c1=O)N1CCC2(CC1)OCCO2,37% (active),–
COc1cccc(OC)c1C(=O)Nc1nc(N)n(-c2ccccc2)n1,–,-9.7%
COc1ccc(CN2CCCC(C(=O)c3sccc3C)C2)cc1O (stereo not given),–,-26.3%
O=c1[nH]c(=S)[nH]c(O)c1/C=C1/C=c2ccccc2=N1,-27.3%,–
CCOC(=O)c1c(NS(=O)(=O)c2ccccc2)n(CCCOC)c2nc3ccccc3nc12,–,-27.8%
Cc1ccccc1N1C(=O)/C(=C/c2ccco2)C(=O)NC1=S,-6.4%,–
CC/C(=C\C=C\[C@@H]1C=C[C@@H]2CCC[C@H]2[C@@H]1C(=O)c1ccc[nH]1)[C@@H]1O[C@@H]([C@@H](C)C(=O)O)CC[C@@H]1C,–,166% (active)
COc1ccc2c(c1)/C(=C/c1cnc[nH]1)C(=O)N2,–,0.2% (active)
O=C1NC(=O)N(CCNc2ncc(C(F)(F)F)cc2Cl)C(=O)C1Cc1ccc(Cl)cc1 (stereo not given),-25.6%,–
